Screen size: about 1,300 compounds; about 460 (35%) were called active. Roughly 39% stayed inconclusive and do not appear here. Calls follow the shape of the dose curve; as a rule, active = well fitted inhibition curve with a large enough effect; inconclusive = small, poorly fitted or top-dose-only effect; inactive = flat fitted curve, though single readings scatter. This is one part of the list.
These compounds were tested against Protein phosphatase EYA2 (Homo sapiens) (UniProt O00167) (assay: qHTS for Inhibitors of the Phosphatase Activity of Eya2: Confirmatory Assay for Cherry-picked Compounds). Conditions: purified EYA2 phosphatase activity, qHTS confirmation; series mostly up to 46.1 µM.
Protein phosphatase EYA2 (Homo sapiens), sequence (O00167 whole entry, looked up): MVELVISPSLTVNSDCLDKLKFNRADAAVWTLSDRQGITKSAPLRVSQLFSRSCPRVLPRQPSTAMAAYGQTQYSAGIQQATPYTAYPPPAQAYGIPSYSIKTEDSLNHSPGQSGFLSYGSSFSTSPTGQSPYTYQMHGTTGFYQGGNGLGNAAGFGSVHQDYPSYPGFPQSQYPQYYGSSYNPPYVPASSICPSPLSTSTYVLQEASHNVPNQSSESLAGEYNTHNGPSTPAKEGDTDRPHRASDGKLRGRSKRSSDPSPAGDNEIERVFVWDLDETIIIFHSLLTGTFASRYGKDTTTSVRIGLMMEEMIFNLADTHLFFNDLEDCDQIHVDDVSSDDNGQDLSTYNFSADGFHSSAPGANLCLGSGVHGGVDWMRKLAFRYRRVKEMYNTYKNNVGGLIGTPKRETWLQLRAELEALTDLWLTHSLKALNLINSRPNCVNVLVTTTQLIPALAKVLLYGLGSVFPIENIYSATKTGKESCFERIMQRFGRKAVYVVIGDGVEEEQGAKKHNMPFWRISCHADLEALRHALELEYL
In short: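 Eya2 (0.2 uM working solution) preincubated 10 min at room temperature with compound in pH 7.5 HEPES buffer with MgCl2, BSA, DTT. OMFP added (50 uM working solution), 10 min more; fluorescence 485/525 nm, normalized to EGTA and DMSO.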
Also: nearly all actives have a fitted effect of over 65% in size.
Potency is read from the fitted curve at half-maximal effect.

| SMILES | Potency |
| --- | --- |
| O=C(Nc1ccccc1)C(Cl)C(=O)c1ccccc1 (stereo unspecified) | inactive |
| COc1ccc(C(NC(C)=O)c2ccc3cccnc3c2O)cc1OC (stereo unspecified) | 1.69 µM (active) |
| O=C(NCCCO)c1ccc2nc(-c3ccco3)c(-c3ccco3)nc2c1 | 9.53 µM (active) |
| CN(C)c1ccc(C=C2c3ccccc3-c3ccccc32)cc1 | 7.57 µM (active) |
| CCCCC1=CC2=C(c3ccco3)C(=O)C(C)(OC(=O)c3ccc(OC)cc3)C(=O)C2=CN1CCc1ccccn1 (stereo unspecified) | inactive |
| COC(=O)c1ccc(C23CC4(C2)[C@H](CN(CC2CCCCC2)[C@@H]4c2ccccc2)C3c2ccc(Cl)nc2)cc1 (stereo partly specified) | inactive |
| CNc1cccc2c1C(=O)c1ccccc1C2=O | 1.69 µM (active) |
| O=C(C1=C[C@H](c2ccccc2)C[C@H](OCc2ccc(CO)cc2)O1)N1CCN(Cc2ccccc2)CC1 | inactive |
| COc1ccc(/C=C2\CCc3ccccc3C2=O)cc1CN1CCOCC1 | inactive |
| CC(=O)c1ccc(NS(=O)(=O)c2cccc(C(=O)Nc3ccccc3C(=O)O)c2)cc1 | 15.1 µM (active) |
| O=C(NN=C1CCCC1)c1[nH]c2ccc(Br)cc2c1-c1ccccc1 | inactive |
| O=C(CSc1nc(-c2ccccc2)nc2c1Cc1ccccc1O2)Nc1ccc(C(=O)O)cc1 | 7.57 µM (active) |
| O=C(Oc1ccc(C(=S)N2CCOCC2)cc1)c1ccc(F)cc1 | 7.57 µM (active) |
| CCOC(=O)c1nn2c(C(F)(F)F)cc(-c3ccc(OC)cc3)nc2c1Br | 12 µM (active) |
| CN(C)c1ccc(/C=C2\C=Cc3ccccc32)cc1[N+](=O)[O-] | 6.75 µM (active) |
| COc1ccccc1C(=O)Nc1c[nH]c(=O)[nH]c1=O | inactive |
| CCN(CC)c1ccc(/C=N/N2CCN(Cc3ccccc3Cl)CC2)cc1 | 7.57 µM (active) |
| Cc1ccc2cc(NC(=O)CC(CC(=O)O)c3ccccc3)ccc2n1 (stereo unspecified) | 19 µM (active) |
| CN(C)S(=O)(=O)n1cnc2ccccc21 | inactive |
| CC1(C)CC(=O)c2c(oc3ccc(NS(=O)(=O)c4cccc5cccnc45)cc23)C1 | inactive |
| COc1ccc(C(=O)Nc2ccc3nc(C)sc3c2)cc1S(=O)(=O)N1CCOCC1 | 16.9 µM (active) |
| CN=c1scc(C)n1/N=C/c1ccc2c(c1)OCO2 | inactive |
| O=C(CN1C(=O)/C(=C/c2ccco2)SC1=S)Nc1ccc(C(=O)O)c(O)c1 | 16.9 µM (active) |
| N#C/C(=C\c1ccc(-c2ccc(C(=O)O)cc2)o1)C(=O)Nc1ccc(F)cc1 | 16.9 µM (active) |
| CC1C=CCC2C(=O)N(c3ccc(OC(=O)c4ccco4)cc3)C(=O)C12 (stereo unspecified) | 7.57 µM (active) |
| CCN(CC)c1ccc(N=Cc2cc(Br)ccc2O)cc1 | inactive |
